Compound activity from PubChem BioAssay.
A selection: hits, their analogues and other compounds. The true share with any hit is near 19%.
DT40 TDP1 CPT – qHTS for Inhibitors of human tyrosyl-DNA phosphodiesterase 1 (TDP1): qHTS in cells in presence of CPT; chicken DT40 Tdp1-/-;hTDP1 cells + 20 nM CPT, ATP luminescence, 48 h; Potency, µM (titrated, usually from 46.2 µM), without a hit: at the top dose activity change, negative = growth inhibition, most hits filed as inhibitors; 420,000 tested, 12% active; AID 686979, 2013; also: potency is read from the fitted curve at half-maximal effect; % is scaled to controls: 0 for no effect and ±100 for the full control effect; nearly all actives have a fitted effect of over 55% in size
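Cell growth measured by CellTiter-Glo luminescence after a minimum 48 h, 37 C compound exposure with 20 nM CPT in Tdp1-knockout DT40 cells stably expressing hTDP1, seeded 400/well; qHTS titration format.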
HepG2 viability – qHTS for Inhibitors of TGF-b: Cytotox Counterscreen; HepG2 CAGA-GFP viability, ATP luminescence, 18 h; Potency, µM (titrated, usually from 46.1 µM), for inactives: at the highest dose activity change, negative = cytotoxicity, most hits filed as cytotoxic; 410,000 tested, 0.76% active; AID 588856, 2011; also: potency is read from the fitted curve at half-maximal effect
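CellTiter-Glo luminescence gave cytotoxicity after 18 hours at 37 degrees C. The cells were HepG2 CAGA-GFP in 1% FBS DMEM, stimulated with 500 pg/mL TGF-beta after compound addition. %Activity was normalised to no-cell wells (complete cell-killing) and DMSO (no toxicity), and curves were fitted and classified.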
TGFb inhibitor – qHTS for Inhibitors of TGF-b; HepG2 CAGA-GFP TGF-b/SMAD3 reporter, GFP fluorescence, 18 h; TGF-beta stimulated, 500 pg/mL final; Potency, µM (top dose mostly 46.1 µM), for the others: at the highest dose activity, negative = inhibition, actives largely listed as inhibitors; 410,000 tested, 1.2% active; AID 588855, 2011; also: potency is read from the fitted curve at half-maximal effect; % is scaled to controls: 0 for no effect and ±100 for the full control effect; nearly all actives have a fitted effect of over 65% in size
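TGF-beta reporter screen: HEPG2 CAGA-GFP, 1% FBS, 500 pg/mL TGF-beta final, 18 h; per-cell GFP summed per well; curves fitted and categorized by class.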
S-ASM inh – Inhibitors of Secretory Acid Sphingomyelinase (S-ASM): qHTS; 340,000 tested, 0.006% active; Sphingomyelin phosphodiesterase (Homo sapiens), P17405; Potency, µM (series often up to 57.5 µM), for inactives: at the highest dose activity change, negative = inhibition, actives largely listed as inhibitors; placental ASM, HMU-PC fluorogenic substrate, 60 min; also: potency is read from the fitted curve at half-maximal effect
Target sequence (P17405 47-631 limits assumed): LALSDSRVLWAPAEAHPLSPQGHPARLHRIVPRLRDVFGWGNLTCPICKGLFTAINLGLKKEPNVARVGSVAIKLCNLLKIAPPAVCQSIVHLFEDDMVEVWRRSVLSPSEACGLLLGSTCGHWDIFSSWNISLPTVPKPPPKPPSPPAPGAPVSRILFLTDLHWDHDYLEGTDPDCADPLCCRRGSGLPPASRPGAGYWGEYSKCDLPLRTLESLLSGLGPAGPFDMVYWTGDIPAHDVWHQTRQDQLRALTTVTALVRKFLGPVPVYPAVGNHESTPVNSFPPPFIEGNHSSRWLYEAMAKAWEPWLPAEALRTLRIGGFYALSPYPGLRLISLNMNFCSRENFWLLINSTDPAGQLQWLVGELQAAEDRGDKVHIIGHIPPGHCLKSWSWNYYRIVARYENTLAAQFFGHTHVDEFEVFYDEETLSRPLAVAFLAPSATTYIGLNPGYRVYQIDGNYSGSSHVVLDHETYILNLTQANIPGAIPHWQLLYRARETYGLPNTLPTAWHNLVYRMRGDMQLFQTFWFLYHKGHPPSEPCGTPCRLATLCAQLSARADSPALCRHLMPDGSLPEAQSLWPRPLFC
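Fluorescence read-out (Ex 386 nm, Em 447 nm) after stopping the reaction at pH 10. Enzyme: ASM from human placenta; substrate HMU-PC0, 9 uM final; 60 min, 37 °C. Compound preincubation 10 min, ambient temperature.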
TDP1 cell noCPT – qHTS for Inhibitors of human tyrosyl-DNA phosphodiesterase 1 (TDP1): qHTS in cells in absence of CPT. DT40 Tdp1-/- hTDP1 cells, no CPT, ATP luminescence, 48 h. Potency, µM (titrated, usually from 46.2 µM), inactives show at the highest dose activity change, negative = growth inhibition, most hits filed as inhibitors. 420,000 tested, 15% active. AID 686978, 2013; also: potency is read from the fitted curve at half-maximal effect; % is scaled to controls: 0 for no effect and ±100 for the full control effect; nearly all actives have a fitted effect of over 55% in size
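Stably hTDP1-transfected Tdp1-null chicken DT40 cells were treated with library compounds minus camptothecin and grown for at least 48 hr at 37 °C, after which cellular ATP was quantified by luminescence.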
IL1B secr inh – qHTS for Inhibitors of Inflammasome Signaling: IL-1-beta AlphaLISA Primary Screen. 360,000 tested, 4.7% active. activity change, % at 57.5 µM. THP-1 LPS/ATP IL-1B secretion, AlphaLISA, 16 h; active compounds read low; in the data active = activity change below about -50%; inconclusive = mostly about -30% to -49%; also: % is scaled to controls: 0 for no effect and ±100 for the full control effect
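Secreted IL-1B measured by AlphaLISA bead assay after 16 h compound exposure of THP-1 cells; compounds (final up to 57.5 uM) added 1 h before LPS (250 ng/mL) and ATP (1.25 mM) stimulation; lower signal means less secretion.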
An asterisk follows results filed as active; ? = inconclusive; . = no result given; [ ] = another dose, or the depositor's remark. Unless noted, calls follow the shape of the dose curve; as a rule, active = well fitted curve in the direction sought with a large enough effect; inconclusive = small, poorly fitted or top-dose-only effect, or another doubt; inactive = no such curve, though single readings can be large; an effect the other way counts as inactive or inconclusive.

SMILES	DT40 TDP1 CPT	HepG2 viability	TGFb inhibitor	S-ASM inh	TDP1 cell noCPT	IL1B secr inh
CCCCNC(=O)c1ccc2nc(-c3cccs3)c(-c3cccs3)nc2c1	?	-24.4%	-6.9%	.	20µM*	.
O=C(NCCCN1CCN(c2ccccc2F)CC1)c1nnc(Cc2ccc(Cl)cc2Cl)o1	20.6µM*	-61.8%	11.2µM*	.	14.6µM*	.
CCC(C)c1ccccc1NC(=O)COC(=O)c1ccc2[nH]c3c(c2c1)CCCC3 (stereo unspecified)	16.4µM*	-25.5%	?	-19.6%	18.4µM*	-10.6
CS(=O)(=O)N1CCCC(C(=O)N2CCN(c3cccc(Cl)c3)CC2)C1 (stereo unspecified)	20.6µM*	8.5%	21.4%	0.8%	?	-0.8
COc1ccc(C(CC(=O)Nc2cc(C)ccn2)N2Cc3ccccc3C2=O)cc1 (stereo unspecified)	?	-11.3%	-3.5%	-0.5%	13µM*	12.6
C=CCN1C=CC(=O)[C@@H](OC(=O)Nc2ccc(Br)cc2)[C@H]1c1ccccc1Br	23.1µM*	-38.6%	?	-27.0%	?	-20.3
OC1CCN(c2c3c(nc4cc(-c5cccc(F)c5)nn24)CCCC3)CC1	16.4µM*	-21.4%	-17.2%	-0.7%	20.6µM*	-100.0*
CC1CC(C)CN(C(=O)C2CCN(S(=O)(=O)N3CCC4(CC3)OCCO4)CC2)C1 (stereo unspecified)	-12.0%	1.0%	-0.1%	6.5%	1.0%	0.0
CC(C)OC(=O)N(C)C[C@@H]1OCc2cnnn2CCCC(=O)N([C@H](C)CO)C[C@H]1C	3.4%	-1.6%	7.3%	.	-1.3%	18.8
CSCc1c(C(=O)N2CCCc3ccccc32)oc2ccccc12	14.6µM*	-23.5%	-14.9%	-2.6%	?	-0.7
Cc1noc(C(=O)NC2CCCCC2)c1Cl	-23.7%	9.4%	17.1%	2.1%	-2.6%	-4.9
C=C(C)C1Cc2c(ccc(C(=O)O)c2O)O1 (stereo unspecified)	10.1%	.	.	.	4.8%	.
Cc1ccc(N(C(=O)CNC(=O)c2ccco2)C(C(=O)NC2CCCC2)c2ccncc2)c(C)c1 (stereo unspecified)	13.9%	4.0%	28.1%	0.3%	3.7%	2.9
O=C(CN1C(=O)CSc2ccc(S(=O)(=O)N3CCCC3)cc21)NCc1ccccc1Cl	?	3.0%	0.0%	.	-27.0%	.
CCOC(=O)C1CCN(C2CC(=O)N(c3cccc(Cl)c3)C2=O)CC1 (stereo unspecified)	0.3%	-0.9%	-1.0%	6.7%	-4.1%	-7.5
Cc1ccccc1OCC(=O)N/N=C/c1ccc(N2CCOCC2)o1	?	-45.6%	12.6µM*	29.2%	?	?
O=C(NCCN1C(=O)S/C(=C\c2ccc(Cl)c(Cl)c2)C1=O)c1ccc2c(c1)C(=O)N(Cc1ccncc1)C2=O	13µM*	-14.8%	-6.7%	.	11.6µM*	?
CCOc1ccc(-c2nc(N)ncc2Oc2cccc(OC)c2)c(O)c1	?	-44.9%	-7.4%	-13.1%	18.4µM*	?
COc1cccc(CN2C(=O)[C@@H]3Cc4c([nH]c5ccccc45)C(C)(C)N3C2=O)c1	.	-43.1%	?	-24.5%	.	.
COc1ccc(CN2C(=O)c3cccnc3C2=O)cc1S(=O)(=O)N(C)c1cccc(C)c1	2.5%	8.0%	6.5%	-0.6%	4.1%	1.8
COc1ccc(Cl)cc1NC(=O)CSC1=NN2CCCC(=O)N=C2S1	?	5.9%	2.3%	-2.6%	11.6µM*	18.6
